In the supplement of paper PMC6555819:

Tests used:
Assay in all cases: PBM binding z-score (relative to random genomic background probes); higher = stronger binding; sequences stand for … in GC…GCGATTGACAGCGTAGAATGAAGG
[1] = test system: PPARg:RXRa DBDmut IVT, anti-RXR (DBD mutation: RXRa K156A/R161A, NR concentration 270 nM, RXRa partner concentration 90 nM)
How it was run: (§1)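 Regression normalization was applied to scanned fluorescence from custom Agilent 4×180K protein-binding microarrays. Before scanning, arrays were incubated 1 h with ligand-free nuclear receptor dimers, and binding was detected with antibodies against each partner (one per run). Binding z-scores use the random background probes as reference.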

[2] = test system: PPARg:RXRa IVT, anti-PPARg (NR concentration 270 nM, RXRa partner concentration 90 nM)
How it was run: as §1

[3] = test system: PPARg DBDmut:RXRa IVT, anti-PPARg (DBD mutation: PPARg1 K132A/R137A, NR concentration 270 nM, RXRa partner concentration 90 nM)
How it was run: as §1

[4] = test system: PPARg DBDmut IVT, anti-PPARg (DBD mutation: PPARg1 K132A/R137A, NR concentration 270 nM)
How it was run: as §1

[5] = test system: PPARg homodimer (NR concentration 180 nM)
How it was run: as §1

[6] = test system: PXR:RXRa (NR concentration 270 nM, RXRa partner concentration 90 nM)
How it was run: as §1

[7] = test system: PXR homodimer (NR concentration 270 nM)
How it was run: as §1

[8] = test system: RARa:RXR (NR concentration 270 nM, RXRa partner concentration 90 nM)
How it was run: as §1

[9] = test system: RARa homodimer (NR concentration 270 nM)
How it was run: as §1

[10] = test system: RARb:RXRa (NR concentration 270 nM, RXRa partner concentration 90 nM)
How it was run: as §1

[11] = test system: RARb homodimer (NR concentration 270 nM)
How it was run: as §1

[12] = test system: RARg:RXRa (NR concentration 270 nM, RXRa partner concentration 90 nM)
How it was run: as §1

[13] = test system: RARg homodimer (NR concentration 270 nM)
How it was run: as §1

[14] = test system: RXRa DBDmut IVT, anti-RXR (DBD mutation: RXRa K156A/R161A, NR concentration 90 nM)
How it was run: as §1

[15] = test system: RXRa homodimer (NR concentration 180 nM)
How it was run: as §1

[16] = test system: THRa:RXRa (NR concentration 90 nM, RXRa partner concentration 90 nM)
How it was run: as §1

[17] = test system: THRa homodimer (NR concentration 90 nM)
How it was run: as §1

[18] = test system: VDR homodimer (NR concentration 270 nM)
How it was run: as §1

Sequence | PBM binding z-score [1] | PBM binding z-score [2] | PBM binding z-score [3] | PBM binding z-score [4] | PBM binding z-score [5] | PBM binding z-score [6] | PBM binding z-score [7] | PBM binding z-score [8] | PBM binding z-score [9] | PBM binding z-score [10] | PBM binding z-score [11] | PBM binding z-score [12] | PBM binding z-score [13] | PBM binding z-score [14] | PBM binding z-score [15] | PBM binding z-score [16] | PBM binding z-score [17] | PBM binding z-score [18]
TAGCCTGGGTCATTCAGGGGCCAGTATAGAAAGC | 0.888 | 2.36 | 0.524 | -0.652 | 1.98 | 2.3 | -0.415 | 3.78 | -0.568 | 3.35 | 2.55 | 6.03 | 3.76 | 1.25 | 3.24 | 3.34 | -0.502 | 0.911
ACTAGCAGGACAAGGGTCACTCAAGATTAGTCCG | 0.93 | 3.2 | -0.0211 | -0.445 | 2.71 | 3.31 | 0.0433 | 4.23 | 0.605 | 3.47 | 3.75 | 4.12 | 3.61 | 0.928 | 3.68 | 3.04 | 0.529 | 2.01
ATCTCTCGGTAAGACTCAGTTCAGTGAAGAACGC | 0.0945 | 0.262 | 0.647 | 0.946 | 1.35 | 1.2 | 1.82 | 0.858 | 1.21 | 0.565 | 1.05 | 0.265 | 0.481 | 0.833 | 0.224 | 0.746 | 1.17 | 2.06
CAGCCTAGGTCAGGGCCATTATAGGAGGAACGTT | 1.48 | 1.78 | -0.531 | -0.742 | 0.564 | 0.649 | -0.202 | 1.15 | 0.229 | 3.45 | 2.66 | 3.08 | 4.01 | 0.265 | 1.84 | 2.07 | 0.505 | -0.15
ACTCGGAGGACAAAGGTTAGAGCTACGCCAGTGA | 0.161 | 1.72 | -0.577 | -0.0683 | 1.1 | 0.7 | 0.168 | 1.46 | 0.397 | 2.23 | 1.89 | 2.94 | 1.93 | 0.75 | 1.7 | 1.76 | -0.114 | 0.17
ACTATGAGTTGACTTAGGGCAACCGATACGACGC | 0.0745 | 0.378 | 0.38 | 1.61 | 0.141 | 0.608 | 0.888 | 1.09 | 0.486 | 0.974 | 1.06 | 1.07 | 1.2 | 1.49 | 0.819 | 2.22 | 0.414 | 1.26
AGAATGAGGTTATTAAGGTCAGGGAATTGCGGTC | 4.18 | 4.42 | 1.61 | 0.235 | 2.65 | 5.11 | 11.1 | 4.38 | 1.85 | 3.79 | 4.31 | 4.16 | 3.63 | 2.88 | 4.62 | 4.71 | 5.16 | 4.86
TGTCATAGTTCAAAGGTAACGTAAGTATCCACAC | -0.243 | 3.05 | 1.21 | 1.83 | 1.56 | 3.52 | 1.08 | 4.52 | 1.31 | 3.46 | 2.51 | 4.15 | 3.54 | 2.09 | 5.18 | 2.6 | 0.118 | 1.23
CCAGACAGGTGTGAAGGTAACTCAGCCTCGATTA | -0.0821 | -0.409 | -1.46 | -0.767 | 0.376 | -0.386 | 0.146 | -0.273 | 0.322 | -0.103 | 0.327 | -0.276 | -0.122 | 0.399 | -0.117 | 0.116 | 0.347 | 0.0431
CCGACTGGGGCATAAGGGTACCATAAGCCAGCCC | 1.55 | 1.97 | -1.37 | -1.11 | -0.201 | -0.472 | -0.387 | -0.246 | -0.606 | 0.641 | 0.3 | 0.401 | 0.239 | -0.871 | 0.269 | -0.0868 | -0.457 | -0.543
TCTCGGAGGACAAGAAAGGTCAGAGCTCGACATC | 1.37 | 0.954 | -0.439 | -0.79 | 2.62 | 3.55 | 0.191 | 4.02 | 0.689 | 4 | 4.61 | 4.01 | 4.75 | 0.958 | 3.39 | 3.24 | 0.472 | 0.546
GCGACTGGGGCATCAGCAGGTTACCAGAACTTAA | 3.48 | 3.19 | -0.703 | -1.1 | 0.612 | -0.0392 | -0.687 | 0.483 | -0.801 | 0.987 | 0.768 | 0.911 | 0.328 | -0.241 | 0.262 | 0.858 | -0.159 | -0.517
CCTACTGGGCCATTCAGAGGTCATTGCTCATATG | 4.61 | 4.29 | -0.1 | -0.505 | 1.87 | 4.7 | 2.5 | 4.24 | 0.689 | 3.01 | 3.78 | 4.44 | 3.16 | 0.998 | 3.47 | 3.03 | 1.28 | 3.65
TCGAGTAGGTTACCAATGGGTCATTCAGCTTTCT | 3.45 | 2.82 | 0.364 | -0.28 | 1.39 | 1.88 | -0.563 | 2.5 | -0.538 | 1.77 | 2.41 | 3.58 | 1.68 | 0.573 | 2.18 | 1.62 | -0.434 | 0.102
